The structures appear in SMILES notation. The whole screen tested about 68,000 compounds, of which about 2,700 (4%) showed an effect of 50% or more. The entries come from a sample that favours strong results as a whole.

This experiment relates to Plasmodium berghei. Briefly: Screen against P. berghei liver stage (PbLuc), transformed with Luciferase, at 2uM. The conditions noted are these: tested at 2 uM. Format: functional, HepG2.
`c1cnc(N2CCCC3(CCN(CC4CCC4)C3)C2)nc1` (stereo unspecified): the INHIBITION was -20.98%. In the case of `c1cncc(COC2COC3(CCN(c4cnccn4)CC3)C2)c1` (stereo unspecified) it was -16.36%. To `Cc1nc(CN2CCCC(NCc3sccc3C)C2)no1` (stereo unspecified) belongs 51.94%. To `Cc1noc2ncc(C(=O)N3CCCC3c3ccncc3)cc12` (stereo unspecified) belongs -52.51%; to `Cc1ccc(C2CCCCCN2CCCS(C)(=O)=O)o1` (stereo unspecified), 38.67%. For `Cc1nnc(CN(Cc2ccc(Cl)c(Cl)c2)C2CC2)o1`, the INHIBITION is reported as 50.59%. To `COc1ccc(C(=O)NCCN2CCC(c3cccs3)CC2)cc1OC` belongs 66.04%; to `c1cc(CN2CCOCC3(CCN(CC4CCOCC4)CC3)C2)ccn1`, 26.76%.

Take `CC(CCNC(=O)NCCc1ccc(S(N)(=O)=O)cc1)c1ccccc1` (stereo unspecified): the INHIBITION was determined as 23.76%. With `COC1CCN(S(=O)(=O)N2CCCC(c3cccc(C(=O)O)c3)C2)CC1` (stereo unspecified), the INHIBITION came to 57.59%.

With `CC(c1ccc(C(=O)NCCc2nc(N)cc(O)n2)o1)N1CCCCC1` (stereo unspecified), the INHIBITION is on record as -24.78%.

On to `Cc1cc(C)nc(N2CCCC(c3cccc(-n4ccnc4)n3)C2)n1` (stereo unspecified), for which the INHIBITION was -2.89%. To `Cc1cc(CN2C[C@@H]3COC[C@]3(COCc3csc(C)n3)C2)no1` belongs 1.74%; to `CC(C)NC(=O)NCc1nnc2n1C(C(=O)N(C)C)CC2` (stereo unspecified), 24.34%; to `Cc1nccn1-c1ccc(NC(=O)C2CCCN2Cc2c[nH]cn2)cc1` (stereo unspecified), 31.51%. As for `CC(=O)N1CCN(C(=O)C2CCN(c3cccnn3)C2)CC1` (stereo unspecified), the INHIBITION was determined as -4.8%. As for `O=S(=O)(c1ccc(-c2nc3c([nH]2)CCNC3)cc1)N1CCCC1`, the INHIBITION came to 52.3%. In the case of `Cc1cc(=O)n(C)cc1NC(=O)CC1CCC1` it was -54.44%. In the case of `CNC(=O)COC(=O)c1cccc(-n2ccc(C(F)(F)F)n2)c1` it was 10.31%. In the case of `CN(Cc1noc(C2CC2)n1)C1CCN(Cc2nnc(C3CC3)o2)C1` (stereo unspecified) it was 51.19%.

Take `CN1CCOC[C@H]1c1nc(-c2ccc(F)cc2F)c[nH]1`: the INHIBITION stood at 3.55%.

Consider `COc1cc(CN2CCCC2)ccc1Oc1ncccc1C(F)(F)F`, for which the INHIBITION was 43.1%. To `O=C(CC1CCc2ccccc21)NC1(C(=O)O)CCCC1` (stereo unspecified) belongs 16.93%. To `CCCOc1ccc(CC2=NC(C)(CO)CO2)cc1` (stereo unspecified) belongs -27.61%; to `O=C(CCn1c(C(F)(F)F)cc2cccnc21)N1CCOCC1`, 48.65%; to `COc1cc(C(C)NCc2c[nH]nc2C)ccc1OCCO` (stereo unspecified), 32.26%.

Take `CC(C)N(C)Cc1cnc2n1CCN(C(=O)Cc1cccs1)C2C` (stereo unspecified): the INHIBITION came to 70.31%. To `Cc1nc2n(n1)CC(NCc1cnn(-c3ccccc3)n1)CC2` (stereo unspecified) belongs 24.88%. In the case of `CN(C)S(=O)(=O)N1CCC2(CCCN(Cc3ccc(F)cc3)C2=O)C1` (stereo unspecified) it was -37.84%. In the case of `OCc1csc(N2CCCN(Cc3ccc(F)cc3)CC2)n1`, the INHIBITION was 36.28%. To `CN(CCCOc1ccccc1Cl)C(=O)CN1CCNC1=O` belongs -9.33%; to `Cc1ccc(N2CCCC(NCc3cccc4c3OCO4)C2)nn1` (stereo unspecified), 56.02%.

On to `COc1cc(C(=O)NS(=O)(=O)c2cccc(C#N)c2)cc(OC)c1Br`, for which the INHIBITION is on record as 41.76%. To `CCOCC1CN(C(=O)Cc2ccsc2)Cc2ccnn2C1` (stereo unspecified) belongs 21.77%.

As to `NC(=O)N1CC[C@@H]2O[C@@H](COCC(=O)N3CCCC3)CC[C@@H]21`, the INHIBITION is listed as 35.98%. Turning to `O=C(Nc1ccccc1)C1CN(C(=O)c2cccs2)CC12CCOCC2` (stereo unspecified), the INHIBITION is reported as -36.65%.

Regarding `O=C(CCS(=O)(=O)C1CCCC1)NCc1ccccc1Cn1cncn1`, the INHIBITION came to 31.57%.

As for `CCN(CCc1nccs1)C(=O)c1ccco1`, the INHIBITION was 44.23%.

Regarding `Cc1nn(C)cc1-c1cc(C(F)(F)F)c2c(C)nn(CC(=O)O)c2n1`, the INHIBITION is on record as 15.91%. In the case of `O=C(NCC1CC1)C1CN(C(=O)c2ccncc2)CC12CCOCC2` (stereo unspecified) it was -12.21%; in that of `Cn1cc(N2C[C@@H]3CN(S(=O)(=O)C4CC4)C[C@@H]3C2=O)cn1`, 63.23%.

Turning to `O=C1CC2(CCN(c3nncs3)C2)CN1c1ccc2c(c1)OCCO2` (stereo unspecified), the INHIBITION was determined as 58.16%. In the case of `CCN(CC1CN(CC2CCC2)CCO1)c1cccnn1` (stereo unspecified) it was 47.61%. On to `O=C(c1ccco1)N1CC2(CCNCC2)c2cc(Cl)ccc21`, for which the INHIBITION is given as 34.18%. To `O=C(O)c1ccc2ccc(N3CCN(CC4CC4)CC3)n2c1` belongs 57.95%. To `CCc1noc(C(C)N2CCN(c3ccc(C#N)cn3)CC2)n1` (stereo unspecified) belongs -30.71%; to `CCc1cc(=O)n(CC(=O)NCC2CCCO2)c(-c2cccc(F)c2)n1` (stereo unspecified), 23.65%; to `CC(=O)NCCCSC1CCN(c2c(F)cccc2F)C1=O` (stereo unspecified), 41.07%.

In the case of `Cn1cc(-c2cnc(N3CCOCC3)nc2)cc1C(=O)NCCC#N`, the INHIBITION was found to be -0.45%. In the case of `Cn1cc(CN2CCOC(c3cccc(-c4cccc(F)c4)n3)C2)cn1` (stereo unspecified) it was 53.16%. In the case of `CC(NC(=O)c1ccsc1)c1ccc2c(c1)NC(=O)CO2` (stereo unspecified) it was -34.61%; in that of `CCNC(c1cccnc1)c1ccc(F)c(C)c1` (stereo unspecified), 1.61%. In the case of `O=C1CN(C(=O)CNC(CC(F)(F)F)c2ccc(F)cc2)CCN1` (stereo unspecified) it was 7.05%; in that of `COc1ccccc1S(=O)(=O)N1CCC(Oc2cccnn2)CC1`, 33.61%; in that of `CCNC(=O)C(C)NC(=O)Nc1ccccc1SC(F)(F)F` (stereo unspecified), -16.18%.

As for `CCCc1cc(NCCC2CCCOC2)n2nccc2n1` (stereo unspecified), the INHIBITION came out at 50.41%. To `COc1ccc(Br)cc1Cn1nc(C(N)=O)ccc1=O` belongs -21.09%; to `Cc1cnn(CC2CCCN2Cc2nnc(C(C)C)o2)c1` (stereo unspecified), -12.82%. In the case of `CCc1nnc(NC(=O)c2c3c(nn2C2CCS(=O)(=O)C2)CCC3)s1` (stereo unspecified) it was 58.53%. In the case of `CN(C)Cc1cnc(C2CCN(C(=O)c3ccccc3F)C2)[nH]1` (stereo unspecified) it was -17.01%; in that of `CCC(CO)N(Cc1ccc(C(=O)O)cc1)Cc1ccsc1` (stereo unspecified), 2.17%. As for `O=c1c2cccc(F)c2ncn1CCN1CCNCC1`, the INHIBITION is 65.76%. In the case of `Cc1cccc(S(=O)(=O)N2C[C@@H]3C[C@H](C(=O)NC4CCC4)[C@H](C2)O3)c1` it was 12.57%; in that of `Cc1nc(NCCSc2nnc(C)s2)c2cccnc2n1`, 21%.

With `O=C(NCCCc1nc(=O)[nH][nH]1)Nc1cccc(F)c1`, the INHIBITION is 52.85%. To `CCOCC(=O)N1CCC[C@]2(C[C@@H](OCc3ccncc3)CO2)C1` belongs 55.15%; to `CN(C)c1nccc(N2CCO[C@H]3CN(Cc4ccsc4)C[C@H]32)n1`, -33.63%. To `CCN(C)C[C@@H]1CN(Cc2cccc(Cl)c2)C[C@@H]1CO` belongs 38.97%; to `O=C1CC[C@H]2CN(Cc3ncc[nH]3)CC[C@H]2N1CC1CCNCC1`, 17.37%; to `O=C1N(Cc2ccc(F)c(F)c2)CCCC12CCN(C1CCCC1)C2` (stereo unspecified), 23.18%. Take `CNc1oc(COc2ccc3c(c2)OCO3)nc1C#N`: the INHIBITION came to -6.53%. In the case of `CCc1ccc(C2NCCc3cc4c(cc32)OCCO4)cc1` (stereo unspecified) it was -5.98%; in that of `CN(Cc1nnc2n1CCC2)C(=O)c1ccc2c(c1)CCO2`, 29.42%; in that of `Cc1c(C2N3CC4(C(C)C)CN2CC(C(C)C)(C3)C4=O)[nH]c(=O)[nH]c1=O` (stereo unspecified), -2.5%. As for `CN(Cc1ccncc1)C1COC2(CCN(Cc3nccn3C)CC2)C1` (stereo unspecified), the INHIBITION is 64.31%.

In the case of `O=C(c1ccnc(-n2ccnc2)c1)N1CCCC(n2ccnc2)C1` (stereo unspecified), the INHIBITION is on record as 70.27%. In the case of `Cc1ccc(CC(=O)N2CCCC(c3ccn[nH]3)C2)cn1` (stereo unspecified) it was -5.3%.

On to `CN(C)c1nccc(C2CN(S(C)(=O)=O)C2)n1`, for which the INHIBITION was 40.78%.

On to `CCn1cc(C(=O)N2CCCC(c3nccs3)C2)cn1` (stereo unspecified), for which the INHIBITION amounted to 2.6%.

Consider `Cc1nc(C2CCCN(C(=O)c3ccoc3)C2)no1` (stereo unspecified), for which the INHIBITION turned out to be -3.64%. In the case of `CNC(=O)COC1COC2(CCN(c3ccc(C#N)cc3)CC2)C1` (stereo unspecified) it was 14.97%; in that of `COCCn1ccc(NC(=O)Nc2ccccn2)n1`, -48.53%; in that of `CCCN(C)S(=O)(=O)N1CCCC1c1ccco1` (stereo unspecified), -3.57%. To `CN(C)CCNC(=O)c1cnc2c(c1)nc(-c1ccccc1Cl)n2C` belongs -1.73%.

In the case of `Cc1cc(C(=O)N2CCOC[C@H](Oc3cnccn3)C2)c(C(F)(F)F)o1`, the INHIBITION amounted to 52.91%. In the case of `Cc1nsc(N2CCCN(C(=O)c3ccc4[nH]ccc4c3)CC2)n1` it was 24.36%; in that of `O=c1c(NCc2ccccn2)c(NCC(O)CN2CCOCC2)c1=O` (stereo unspecified), 15.02%; in that of `CCS(=O)(=O)c1ccc(N2CCC(NC(C)=O)CC2)cc1`, -0.54%. To `Cc1cccc(C(=O)N2CCC3(CC2)CC(c2cnn(C)c2)CO3)c1` (stereo unspecified) belongs 11.79%; to `Cc1ccc(NC2CCN(C(=O)c3cccnc3O)CC2)nn1`, -31.57%. To `N#Cc1cccnc1N1CCCN(C(=O)CCc2nccs2)CC1` belongs -71.75%. With `Cc1cc(-c2nn(C)c(Cl)c2CN2CCCCC(N)C2)no1` (stereo unspecified), the INHIBITION is given as 51.81%. In the case of `CCCc1nc(N2CCCN(c3ncccn3)CC2)c2cnn(C)c2n1` it was 17.73%. For the molecule `Cn1nc(C(=O)N2CCCC(n3cncn3)C2)ccc1=O` (stereo unspecified), the INHIBITION was 8.06%. Regarding `Cc1cnc2c(S(=O)(=O)N(C)C3CCS(=O)(=O)C3)cccc2c1` (stereo unspecified), the INHIBITION is reported as 47.87%.

In the case of `OCC1(Cc2cccc(Cl)c2)CCCN(c2ncccn2)C1` (stereo unspecified), the INHIBITION was determined as -16.17%. In the case of `CC(=O)NCC1CCC2(CCN(c3ncc(C)cn3)CC2)O1` (stereo unspecified), the INHIBITION is given as 58.03%. To `CCN(CCn1cccn1)Cc1nc(-c2ccoc2)oc1C` belongs -16.71%; to `O=C(CC1CCN(c2cccnn2)CC1)NC1CCOCC1`, -36.08%; to `Cc1ccc(CC(=O)Nc2cc(C(C)C)n[nH]2)cn1`, 29.54%.

Take `CCn1c(=NC(=O)CSCC(=O)Nc2nccs2)sc2ccccc21`: the INHIBITION stood at -35.96%.

Values taken from ChEMBL document CHEMBL4513216, “Probing the Open Global Health Chemical Diversity Library for Multistage-Active Starting Points for Next-Generation Antimalarials” (ACS Infect Dis, 2020).
